These results are taken from the supplement of paper PMC9844399.
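Note: Hoechst-stained nuclei counted by automated confocal imaging of four fields per well in 384-well plates, with the robust Z-score based on the per-plate DMSO median and robust SD.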

The subject of the experiment is HeLa. The experiment can be described thus: nuclear count per well, robust Z-score vs DMSO; higher = more cells (less toxicity). Conditions: 10 µM; 6 h.
In the case of `CN(C)CCc1c[nH]c2ccc(C[C@H]3COC(=O)N3)cc12` [Zolmitriptan], the “nuclear count per well” value is -0.0411.
For `CN1CCN2c3ncccc3Cc3ccccc3C2C1` (stereo not drawn) [Mirtazapine], the “nuclear count per well” value was found to be 0.384.
For the molecule `CC1(C)S[C@@H]2[C@H](NC(=O)COc3ccccc3)C(=O)N2[C@H]1C(=O)O` [Penicillin V Potassium], the “nuclear count per well” value is -0.676.
For the molecule `CC[C@@H]1/C=C(\C)C[C@H](C)C[C@H](OC)[C@H]2O[C@@](O)(C(=O)C(=O)N3CCCC[C@H]3C(=O)O[C@H](/C(C)=C/[C@@H]3CC[C@@H](O)[C@H](OC)C3)[C@H](C)[C@@H](O)CC1=O)[C@H](C)C[C@@H]2OC` [Ascomycin (FK-520)], the “nuclear count per well” value is 0.396.
For the molecule `COCC1=C(C(=O)OC(C)OC(=O)OC(C)C)N2C(=O)[C@@H](NC(=O)/C(=N\OC)c3csc(N)n3)[C@H]2SC1` (stereo partly drawn) [Cefpodoxime Proxetil], the “nuclear count per well” value amounted to 0.539.
Take `CCCCCC(=O)/C=C/C=C\C/C=C\C/C=C\CCCC(=O)O` [15-Ketoicosatetraenoic acid]: the “nuclear count per well” value is -0.149.
Regarding `CCCN(CCC)CCc1cccc2c1CC(=O)N2`, the “nuclear count per well” value is 0.888.
As to `CCN1CCCC1CNC(=O)c1cc(S(N)(=O)=O)ccc1OC` (stereo not drawn) [Sulpiride], the “nuclear count per well” value was determined as 0.691.
Turning to `CC1=C(C)C(=O)C(CCCCC#CCCCC#CCO)=C(C)C1=O`, the “nuclear count per well” value was -1.15.
Take `Cn1ccnc1S` [Methimazole]: the “nuclear count per well” value is -0.461.
`NS(=O)(=O)c1cc2c(cc1Cl)N=CNS2(=O)=O` [Chlorothiazide]: the “nuclear count per well” value was -0.175.
For the molecule `COc1cc2nc(N(C)CCCNC(=O)C3CCCO3)nc(N)c2cc1OC` (stereo not drawn) [Alfuzosin], the “nuclear count per well” value stood at 0.548.
With `NNC(=O)c1ccncc1` [Isoniazid], the “nuclear count per well” value was -0.0369.
